# From PubChem BioAssay
# DAX1 inh-1: inhibitors of DAX1 repression of SF-1 activated StAR promoter; HEK293T StAR-luciferase reporter, SF-1/DAX-1 repression relief; inhibition, % at 6.8 µM; 1.1% of 370,000 active;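 active means inhibition above the mean over all tested compounds plus 3 SD, cut at about 3.6% in these data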;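 further: 0% = DAX-1 cells with DMSO and 100% = cells lacking DAX-1 with DMSO; higher inhibition means more luminescence from relief of DAX-1 repression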
# hgDAF-12 ag: activates the H. glycines DAF-12 receptor ligand-binding domain; activation, % at 6.8 µM; HEK293 GAL4-hgDAF12 UAS-luciferase reporter, agonist luminescence; normalized to butyrate control; 1.8% of 370,000 active; AID 687014;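 active means activation above a cutoff set at the mean of all screened compounds plus 3 SD, cut at about 10% in these data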;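 further: 0% = DMSO wells and 100% = sodium butyrate wells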
# SMARCA2 act: activators of SMARCA2 function; AID 652017; 1% of 370,000 active; MG213 cells, MMTV-luciferase reporter, dexamethasone, overnight; activation, % at 9.1 µM; in the data active means activation above about 7.8%;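 further: 0% = vehicle wells and 100% = reference activator wells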
# ssDAF12 agonist: S. stercoralis DAF-12 activation, primary screen; HEK293 ssDAF-12/GRIP1 lit1-tk-luc reporter, luminescence; % of 3 µM dafachronic acid response; activation, % at 6.8 µM; 1% of 370,000 active; AID 652126;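 active means activation above the mean over all tested compounds plus 3 SD, cut at about 0.9% in these data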;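 further: 0% = DMSO-only wells and 100% = 3 µM delta7-dafachronic acid wells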
# DAX1 inh-2: inhibitors of human orphan nuclear receptor DAX1 (NR0B1); HEK293 Gal4-DAX1 luciferase reporter, luminescence; inhibition, % at 6.75 µM; AID 504766; P51843; 0.99% of 340,000 active;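 active means inhibition above the mean over all tested compounds plus 3 SD, cut at about 4.2% in these data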;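 further: 0% = DAX1-transfected cells with DMSO and 100% = empty-vector control cells with DMSO; inhibition shows as a rise in luminescence from relieved DAX1 repression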
# Target sequence (P51843 207-470 limits assumed): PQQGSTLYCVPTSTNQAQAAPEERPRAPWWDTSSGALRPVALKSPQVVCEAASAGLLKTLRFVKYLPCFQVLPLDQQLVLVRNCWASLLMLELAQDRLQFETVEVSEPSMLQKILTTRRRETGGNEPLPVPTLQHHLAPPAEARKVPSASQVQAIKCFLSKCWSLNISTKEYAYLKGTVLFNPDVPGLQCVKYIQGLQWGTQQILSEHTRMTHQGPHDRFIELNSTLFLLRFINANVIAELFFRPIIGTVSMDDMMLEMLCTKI
# hcDAF12 agonist: activators of H. contortus DAF-12 nuclear receptor. HEK293 hcDAF-12 lit1-tk-luc reporter, luminescence; 0% DMSO, 100% Δ7-dafachronic acid. activation, % at 6.8 µM. 1.4% of 370,000 active;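 active means activation above the mean of all tested compounds plus 3 SD, cut at about 5.5% in these data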;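 further: 100% = response to 3 µM Δ7-dafachronic acid high control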
# * hit, by the source's call; . = no result shown. A selection: hits, their analogues and other compounds. The true share with any hit is near 4.8%.
SMILES,DAX1 inh-1,hgDAF-12 ag,SMARCA2 act,ssDAF12 agonist,DAX1 inh-2,hcDAF12 agonist
CC(C)Oc1ccc(C(=O)Nc2ncn[nH]2)cc1,0,6,1,-1,2,2
CCc1cccc(N(C(=O)c2csnn2)C(C(=O)NC(C)(C)C)c2ccncc2)c1 (stereo not given),1,2,-1,-1,0,1
CCOC(=O)c1ccccc1NC(=O)Cn1cnc2c(cnn2-c2ccc(F)cc2)c1=O,1,2,2,-1,0,-1
COc1ccccc1N1CCN(CCOc2c(OC)cccc2OC)CC1,0,-3,-2,-1,4.6*,-1
COc1ccc2[nH]c(O)c(N=NC(=N)N)c2c1,1,-1,-5,0,-1,-1
Cc1cc(C)c2sc(NC(=O)c3ccc(N4C(=O)CCC4=O)cc3)nc2c1,0,1,3,-1,-2,-2
CC(=O)Nc1ccc(SC(C)C(=O)NC2CCCC2)cc1 (stereo not given),0,0,-1,-1,0,-1
Cc1ccn2c(NCc3ccccc3)c(-c3cccs3)nc2c1,0,11*,7,-1,0,3
O=C1[C@@H]2[C@H](C(=O)N1O)[C@H]1C=C[C@@H]2C1,0,1,-1,-1,0,-2
O=C(N/N=C/c1ccc(OCc2ccccc2)cc1)c1cccs1,1,9,2,-1,2,2
Cc1cc(N2O[C@]34C=C[C@]25C[C@@H](O)CC[C@]5(C)C3CC[C@]2(C)[C@@H]([C@H](C)/C=C/[C@H](C)C(C)C)CC[C@H]24)no1 (stereo not given in full),1,3,1,1.0*,0,5
CC(On1nnc2ccc(S(=O)(=O)N3CCOCC3)cc21)C(=O)Nc1ccccc1F (stereo not given),1,0,6,-1,5.0*,0
Cc1c(N=C2C=CC(=O)c3ccccc32)c(=O)n(-c2ccccc2)n1C,0,4,5,1.4*,2,5
Cc1ccc(CNC(=O)c2cc3c(=O)n(C)c4ccccc4c3n2C)cc1,0,0,-2,-1,5.6*,1
Cn1c(CNC(=O)c2ccc(Cl)cc2)nnc1SCC(=O)NC1CCCC1,0,-1,-2,-1,6.5*,0
CCOC(=O)Cc1csc(-n2sc3ccccc3c2=O)n1,0,1,7,0,2,6.3*
CCOC(=O)c1c(NC(=O)CCS(=O)(=O)c2ccccc2)sc2c1CCN(C(C)C)C2,4.0*,0,2,-1,0,2
c1ccc(-c2nc(NCc3cccnc3)c3oc4ccccc4c3n2)cc1,-1,8,-2,0,-2,6.3*
Cc1csc(NC(=O)CSc2ncnc3ccccc23)n1,-3,-1,-4,-1,0,0
C[C@H]1CN([C@@H](C)CO)C(=O)CCCn2nncc2CO[C@H]1CN(C)C(=O)NC1CCCCC1,-1,0,3,-1,5.1*,-2
Cc1cccc(-n2c(N)cc(=O)[nH]c2=S)c1C,0,0,0,0,1,-1
CCCc1c(-c2cccc(Br)c2)ncn1CCc1ccccc1OC,-1,-1,-4,-2,.,-3
O=C(CSc1nnc(-c2ccc(F)cc2)o1)NC1CCCCC1,1,-1,-5,-2,1,-2
COc1ccccc1N1CCN(C2CCN(C(=O)c3ccc(F)cc3)CC2)CC1,0,1,-4,-1,1,-3
Cc1ccccc1C(=O)NCCOc1ccccc1Cl,2,12*,7,1.1*,5.0*,3
SMILES,DAX1 inh-1,hgDAF-12 ag,SMARCA2 act,ssDAF12 agonist,DAX1 inh-2,hcDAF12 agonist
O=C(c1nc2ncccn2n1)N1CCc2ccccc2C1,0,3,0,-1,-1,-1
C=CCNC(=S)N/N=C/c1ccc(N(CC)Cc2ccccc2)cc1,-2,-2,-3,-2,-1,0
O=c1ccc(N=Nc2ccccc2)ccc1O,0,4,-2,0,0,4
Cc1ccccc1NC(=O)CSc1nnc(-c2ccccn2)o1,0,2,1,-1,1,1
CCOC(=O)c1cccnc1SCc1cc(=O)n2ccccc2n1,2,3,0,2.1*,0,4
COc1ccc(-n2c(=O)cc(N3CCOCC3)[nH]c2=O)cc1,-1,2,-3,-1,1,-2
COc1ccc(-c2nnn(Cc3ccccc3F)n2)cc1,0,12*,1,0,3,2
CC(=O)Nc1ccc(S(=O)(=O)Nc2nc3ccc(C)cc3s2)cc1,0,4,3,0,-1,0
COCc1cc(=O)n2[nH]c(-c3cccc(Br)c3)cc2n1,2,6,4,0,4,4
O=C(CCCOc1ccccc1)Nc1nnc(C2CCCO2)s1 (stereo not given),0,1,2,-1,1,0
O=C(c1ccc2nc(Cc3cccc(Cl)c3)oc2c1)N1CCOCC1,3.9*,5,7,-1,1,6.0*
Nc1nc(CSC(=S)N2CCOCC2)nc(Nc2ccccc2)n1,1,1,8,-1,5.0*,6.1*
Fc1ccc(-c2csc(/C=C/c3ccc4c(c3)OCO4)n2)cc1,0,9,6,1.1*,1,3
C=CCOC(=O)C1=C(C)OC(N)=C(C#N)C1c1ccco1 (stereo not given),0,-1,5,-1,8.4*,-1
O=C1CCc2cc(S(=O)(=O)NC(Cc3ccccc3)C(=O)NCCC3=CCCCC3)ccc2N1 (stereo not given),-1,0,0,-2,4.3*,-2
COC(=O)C1=C(NC(=O)c2ccc(C)c(C)c2)CCS1,0,4,1,0,0,6.1*
O=C(COC(=O)/C=C/c1cccc(F)c1)NC(=O)NCc1ccccc1,-2,0,5,-1,1,-1
COc1ccc(-c2nc3c4ccccc4ccn3c2Cc2ccc(C)cc2)cc1OC,-2,3,4,0,.,6.3*
CC(C)C[C@H]1CN(CCCC[C@@H]2CNC(=O)C(=O)N2CC2CCCCC2)C(=O)C(=O)N1Cc1ccccc1,0,11*,-4,-1,.,-2
Cc1ccc(C(=O)NNC(=S)Nc2cccc3ccccc23)s1,1,5,7,1.2*,1,6.3*
O=c1oc2ccc3ccccc3c2cc1-c1nnc(-c2cccs2)o1,2,11*,1,1,3,3
